Test [1] is described as follows: ATG_ISRE_CIS: Attagene CIS-FACTORIAL HepG2 Assay for human Interferon Regulatory Factor 1 (IRF1) binding to an Interferon-Stimulated Response Element (ISRE) (AID 2282948). To be noted: HepG2 ISRE cis-reporter (Attagene), mRNA transcription readout; actives raise or lower the signal. Put shortly:
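Cell-based cis-reporter assay; HepG2; 24 h exposure; reporter mRNA by RT-PCR plus capillary electrophoresis fluorescence; activity in either direction scored relative to DMSO.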

Test [2] is described as follows: ATG_M_32_CIS: Attagene CIS-FACTORIAL HepG2 Assay for M32 Transcription Factor (Internal Marker) (AID 2282949).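 Further: background control marker of the multiplexed CIS panel rather than a real target.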 To be noted: HepG2 Attagene cis-factorial M32 reporter, mRNA; actives raise or lower the signal. Put shortly: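 Following 24 h chemical exposure of HepG2 cells transiently expressing cis-promoter reporter constructs, reporter transcript levels were determined by RT-PCR with fluorescent labelling and capillary electrophoresis, then fitted bidirectionally against DMSO.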

Test [3] can be described thus: ATG_M_06_CIS: Attagene CIS-FACTORIAL HepG2 Assay for M06 Transcription Factor (Internal Marker) (AID 2282950). Particulars: HepG2 Attagene CIS-FACTORIAL M06 internal marker reporter; actives raise or lower the signal. In a few lines: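 Steps: transfect HepG2 with multiplexed cis-element reporter constructs; dose chemical 24 h; extract RNA with DNase treatment; reverse-transcribe, PCR-amplify, 6-FAM label, HpaI digest; separate fragments by capillary electrophoresis. Activity fitted both directions versus DMSO.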

For test [4], the target named is Hypoxia-inducible factor 1-alpha (Homo sapiens) (UniProt Q16665). The experiment in a line: ATG_HIF1a_CIS: Attagene CIS-FACTORIAL HepG2 Assay for human Hypoxia Inducible Factor 1 (HIF1A) (AID 2282951). To be noted: HepG2 Attagene cis-factorial HIF1a reporter transcription; actives raise or lower the signal. In a few lines: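 Dosed 24 h, transfected HepG2 cells yielded total RNA whose reporter transcripts were RT-PCR-amplified and sized by capillary electrophoresis using fluorescent labelling; DMSO defined baseline, with gain and loss of signal both fitted.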

Test [5] has as its target Hepatocyte nuclear factor 6 (Homo sapiens) (UniProt Q9UBC0). Description: ATG_HNF6_CIS: Attagene CIS-FACTORIAL HepG2 Assay for human Hepatocyte Nuclear Factor 6 (HNF6) (AID 2282952). Particulars: HepG2 Attagene cis-factorial HNF6 reporter transcription; actives raise or lower the signal. Put shortly: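 HepG2, transient MRTU transfection (cis promoters); 24 h chemical exposure; total RNA → oligo(dT) RT → PCR → 6-FAM labelling → HpaI cut → CE; bidirectional fit vs DMSO.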

The target in test [6] is Heat shock factor protein 1 (Homo sapiens) (UniProt Q00613). The experiment in a line: ATG_HSE_CIS: Attagene CIS-FACTORIAL HepG2 Assay for human Heat Shock Transcription Factor 1 (HSE) (AID 2282953). To be noted: HepG2 HSE cis-reporter, Attagene RNA transcription; actives raise or lower the signal. In a few lines: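 Cells were transfected with cis-element-driven reporter constructs, dosed for 24 h, then total RNA was reverse-transcribed and reporter cDNA amplified, FAM-labelled and digested with HpaI. Fragments were resolved by capillary electrophoresis; gain or loss was fitted against DMSO.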

Test [7] in a line: ATG_MRE_CIS: Attagene CIS-FACTORIAL HepG2 Assay for human Metal Responsive Element (MRE) (AID 2282954). To be noted: HepG2 MRE cis-reporter transcription, Attagene multiplex; actives raise or lower the signal. Put shortly:
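After a 24 h chemical exposure, transiently transfected HepG2 cells yield RNA whose reporter sequences are amplified, FAM-labelled and sized by capillary electrophoresis. Curves are fitted bidirectionally relative to DMSO.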

Test [8] can be described thus: ATG_PBREM_CIS: Attagene CIS-FACTORIAL HepG2 Assay for human Phenobarbital-responsive Enhancer Module (PBREM) (AID 2282955). Particulars: HepG2 PBREM cis-reporter, Attagene multiplexed transcription; actives raise or lower the signal. Put shortly:
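Transfected liver-derived HepG2 cells exposed 24 h; PBREM reporter transcript quantified via RT-PCR and capillary electrophoresis, with activity in either direction referenced to DMSO.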

Test [9] deals with Paired box protein Pax-6 (Homo sapiens) (UniProt P26367). Description: ATG_Pax6_CIS: Attagene CIS-FACTORIAL HepG2 Assay for human Paired Box 6 (PAX6) (AID 2282956). Particulars: HepG2 CIS-FACTORIAL PAX6 reporter transcription, RNA readout; actives raise or lower the signal. In a few lines:
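Multiplexed cis-reporter HepG2 system; 24 h treatment; reporter mRNA read by RT-PCR/CE fluorescence; bidirectional fit vs DMSO.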

Test [10] can be described thus: ATG_PXRE_CIS: Attagene CIS-FACTORIAL HepG2 Assay for human Pregnane X Receptor Element (PXRE) (AID 2282957). To be noted: HepG2 Attagene CIS-FACTORIAL PXRE reporter, mRNA; actives raise or lower the signal. In a few lines: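 Transfect HepG2 with MRTUs (cis promoter elements); dose chemical, incubate 24 h; isolate RNA, RT with oligo(dT), PCR, 6-FAM label, HpaI cut, CE. Gain/loss fit vs DMSO.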

Molecules are shown by their SMILES. “And” between values parts separate entries of the source, which are not always exact repeats. Equal entries are not always repeated. Some compounds were tested as several samples or in several runs, with calls that do not always agree. The source made the active and inactive calls. How the source made its calls: active means hit-call score of the fitted dose curve at least 0.9, where 1 is the maximum; inactive means score below 0.9.

Chain of Paired box protein Pax-6 (Homo sapiens) (P26367 whole entry, looked up): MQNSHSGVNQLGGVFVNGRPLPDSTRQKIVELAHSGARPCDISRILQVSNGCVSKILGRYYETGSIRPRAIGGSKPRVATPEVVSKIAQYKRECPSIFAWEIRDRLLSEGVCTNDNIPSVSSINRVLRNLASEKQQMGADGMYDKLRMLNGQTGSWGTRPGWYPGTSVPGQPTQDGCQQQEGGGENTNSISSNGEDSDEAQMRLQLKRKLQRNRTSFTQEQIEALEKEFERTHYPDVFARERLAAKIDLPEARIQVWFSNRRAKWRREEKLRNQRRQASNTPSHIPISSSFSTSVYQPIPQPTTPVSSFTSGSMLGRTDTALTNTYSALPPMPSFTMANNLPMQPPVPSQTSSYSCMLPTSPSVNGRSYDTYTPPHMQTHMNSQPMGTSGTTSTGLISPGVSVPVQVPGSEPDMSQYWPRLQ
Chain of Hypoxia-inducible factor 1-alpha (Homo sapiens) (Q16665 whole entry, looked up): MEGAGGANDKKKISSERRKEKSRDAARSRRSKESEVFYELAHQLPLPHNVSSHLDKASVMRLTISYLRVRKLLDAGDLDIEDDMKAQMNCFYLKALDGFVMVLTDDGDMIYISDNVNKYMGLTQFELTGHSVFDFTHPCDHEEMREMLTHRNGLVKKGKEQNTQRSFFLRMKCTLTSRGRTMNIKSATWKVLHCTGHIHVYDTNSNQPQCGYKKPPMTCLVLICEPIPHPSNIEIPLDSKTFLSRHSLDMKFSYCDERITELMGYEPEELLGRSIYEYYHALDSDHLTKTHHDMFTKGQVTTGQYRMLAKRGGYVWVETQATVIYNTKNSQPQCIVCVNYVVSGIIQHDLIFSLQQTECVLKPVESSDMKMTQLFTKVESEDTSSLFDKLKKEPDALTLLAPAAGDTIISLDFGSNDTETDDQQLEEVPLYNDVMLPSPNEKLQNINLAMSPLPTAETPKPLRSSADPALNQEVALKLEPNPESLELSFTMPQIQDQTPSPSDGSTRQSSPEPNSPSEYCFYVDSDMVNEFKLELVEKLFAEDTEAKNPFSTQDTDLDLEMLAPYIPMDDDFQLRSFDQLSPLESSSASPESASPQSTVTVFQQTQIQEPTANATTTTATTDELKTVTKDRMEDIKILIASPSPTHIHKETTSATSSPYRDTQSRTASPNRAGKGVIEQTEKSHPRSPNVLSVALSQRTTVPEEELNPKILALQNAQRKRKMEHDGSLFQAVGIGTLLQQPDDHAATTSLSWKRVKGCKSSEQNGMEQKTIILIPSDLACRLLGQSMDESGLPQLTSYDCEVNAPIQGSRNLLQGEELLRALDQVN
Chain of Heat shock factor protein 1 (Homo sapiens) (Q00613 whole entry, looked up, the tested form may be a part): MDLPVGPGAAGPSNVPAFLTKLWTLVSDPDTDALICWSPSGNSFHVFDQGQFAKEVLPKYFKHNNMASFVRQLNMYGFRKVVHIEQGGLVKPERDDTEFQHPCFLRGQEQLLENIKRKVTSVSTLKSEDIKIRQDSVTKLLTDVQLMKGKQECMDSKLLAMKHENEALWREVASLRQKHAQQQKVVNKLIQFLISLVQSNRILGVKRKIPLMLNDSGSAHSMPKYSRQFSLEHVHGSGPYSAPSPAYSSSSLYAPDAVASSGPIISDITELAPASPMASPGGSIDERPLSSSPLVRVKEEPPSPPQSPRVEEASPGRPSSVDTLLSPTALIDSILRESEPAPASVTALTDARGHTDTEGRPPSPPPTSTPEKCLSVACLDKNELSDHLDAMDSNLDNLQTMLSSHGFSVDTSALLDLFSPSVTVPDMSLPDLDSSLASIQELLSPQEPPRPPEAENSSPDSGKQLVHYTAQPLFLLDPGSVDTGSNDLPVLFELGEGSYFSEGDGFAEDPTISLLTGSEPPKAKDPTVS
Chain of Hepatocyte nuclear factor 6 (Homo sapiens) (Q9UBC0 whole entry, looked up): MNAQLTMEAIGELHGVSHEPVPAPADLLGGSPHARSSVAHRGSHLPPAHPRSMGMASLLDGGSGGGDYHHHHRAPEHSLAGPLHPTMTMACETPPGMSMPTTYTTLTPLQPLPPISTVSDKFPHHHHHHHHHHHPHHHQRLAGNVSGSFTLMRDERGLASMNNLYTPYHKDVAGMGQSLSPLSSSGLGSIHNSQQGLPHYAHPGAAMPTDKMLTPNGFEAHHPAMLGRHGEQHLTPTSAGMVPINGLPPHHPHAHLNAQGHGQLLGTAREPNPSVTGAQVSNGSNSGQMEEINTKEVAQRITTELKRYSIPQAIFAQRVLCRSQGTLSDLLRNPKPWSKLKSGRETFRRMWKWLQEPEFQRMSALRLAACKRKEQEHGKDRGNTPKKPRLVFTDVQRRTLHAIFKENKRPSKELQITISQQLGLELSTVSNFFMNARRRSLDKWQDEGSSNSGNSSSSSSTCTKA

As for `C=CC#N`, the result in test [1], in [2], in [3], in test [4], in [5] and in test [6] was inactive. For the same molecule, the result in [7], in [8], in [9] and in [10] was inactive.
On to `CCOP(OCC)OCC`, for which the outcome in test [1], in test [2], in [3], in test [4], in test [5] and in test [6] was inactive. Besides, the result in test [7], in [8], in test [9] and in test [10] was inactive.
With `O=S(=O)(c1ccc(Cl)cc1)c1ccc(Cl)cc1`, the result in [1], in test [2], in test [3], in [4], in [5] and in [6] was inactive. The outcome in test [8] and in test [9] was inactive. The AC50 in [7] is 101 µM (active); in [10], 4.46 µM (active).
`CC(Br)C(=O)O` (stereo unspecified): the result in test [1], in [2], in [3], in test [4], in [5] and in test [6] was inactive. The call in test [7], in [8], in test [9] and in [10] was inactive.
As for `O=C(OC1CCCCC1)c1ccccc1C(=O)OC1CCCCC1`, the call in test [1], in test [2], in test [3], in test [5], in test [6] and in test [8] was inactive. In test [9], the molecule was called inactive. Also, the figures for the AC50 in [4], in test [7] and in [10] were 11.2 µM (active), 23.5 µM (active) and 0.58 µM (active), respectively.
`O=C(O)C(Cl)(Cl)Cl`: the outcome in test [1], in test [2], in test [3], in [4], in test [5] and in test [6] was inactive. Besides, the molecule was classed as inactive in test [7], in [8], in test [9] and in test [10]. For the same molecule, in test [10], the AC50 was 71.7 µM (active).
On to `CC(C)(OO)c1ccccc1`, for which the molecule was classed as inactive in test [1], in [2], in test [3], in test [4], in [5] and in test [6]. In addition, the result in test [7], in test [8], in test [9] and in test [10] was inactive.
As to `N#CN=C(N)N`, the call in test [1], in [2], in test [3], in test [4], in test [5] and in [6] was inactive. The molecule was called inactive in [7], in test [8], in test [9] and in test [10].
Take `CC(C)CCCCCCOC(=O)c1ccccc1C(=O)OCCCCCCC(C)C`: the molecule was classed as inactive in test [1], in [2], in [3], in [4], in test [5] and in [6]. Also, the molecule was classed as inactive in [7], in test [8] and in test [9]. Also, the AC50 in [10] was 1.39 µM (active).
On to `COP(=S)(OC)Oc1cc(Cl)c(Cl)cc1Cl`, for which the molecule was classed as inactive in test [1], in [2], in test [3], in test [4], in [5] and in test [6]. Also, the call in test [7], in [8] and in test [9] was inactive. The AC50 in [10] is 26.7 µM (active).
`CC1(C)Cc2cccc(O)c2O1`: the call in test [1], in test [2], in [3], in test [4], in test [5] and in test [6] was inactive. For the same molecule, the molecule was called inactive in test [7], in test [8] and in test [9]. For the same molecule, the AC50 in test [10] is 7.98 µM (active).
For the molecule `ClCC(Cl)CCl`, the molecule was classed as inactive in test [1], in [2], in [3], in test [4], in test [5] and in test [6]. The outcome in test [7], in test [8], in test [9] and in test [10] was inactive.
For the molecule `CC(=O)C=C(C)C`, the result in test [1], in [2], in [3], in test [4], in [5] and in test [6] was inactive. In addition, the molecule was classed as inactive in test [7], in test [8], in [9] and in [10].
In the case of `COP(=S)(OC)Oc1c(Cl)cc(C)cc1Cl`, the call in test [1], in [2], in [3], in test [4], in test [5] and in test [6] was inactive. Moreover, the result in [8] and in test [9] was inactive. Besides, the AC50 was 27.1 µM (active) in test [7] and 4.62 µM (active) in [10].
For `CC(=O)OC(c1ccccc1)C(Cl)(Cl)Cl` (stereo unspecified), the outcome in test [1], in test [2], in [3], in test [4], in test [5] and in [6] was inactive. For the same molecule, the molecule was called inactive in [7] and in [9]. Besides, the AC50 in test [10] is 48.6 µM (active).
Turning to `C=C(C)C(=O)[O][Sn]([CH2]CCC)([CH2]CCC)[CH2]CCC`, the AC50 is 0.612 µM (active) in test [1]; 0.656 µM (active) in test [5]; 0.68 µM (active) in test [6]; 0.412 µM (active) in test [7]; 0.514 µM (active) in [9]. The molecule was called inactive in [2], in test [3], in [4], in test [8] and in [10].
With `CC(C)(C)CC(C)(C)c1ccc(O)cc1`, the AC50 is 8.06 µM (active) in test [1]; 0.932 nM (active) and 20.1 µM (active) in test [4]; 3.34 µM (active) [middle of 4 runs] in test [10]. The molecule was classed as inactive in test [1], in test [2], in test [3], in [4], in test [5] and in test [6]. In addition, the molecule was called inactive in test [7] and in test [9].
For `ClCc1ccccn1`, the outcome in [1], in test [2], in test [3], in test [4], in test [5] and in test [6] was inactive. Moreover, the result in test [7], in [8], in test [9] and in test [10] was inactive.
Consider `CCSC(C)CC1CC(=O)C(C(CC)=NOC/C=C/Cl)=C(O)C1` (stereo unspecified), for which the molecule was classed as inactive in test [1], in test [2], in test [3], in test [4], in [5] and in [6]. The molecule was called inactive in test [7] and in test [9]. Moreover, in [10], the AC50 is 5.61 µM (active).
Consider `COP(=O)(OC)O/C(=C\Cl)c1cc(Cl)c(Cl)cc1Cl`, for which the AC50 in test [1] was 47 µM (active); in test [4], 100 µM (active); in [6], 153 µM (active); in [7] it was 100 µM (active); in test [9], 35.2 µM (active); in [10], 1.4 µM (active). Moreover, the molecule was called inactive in [2] and in test [3].
As to `Cl/C=C/Cl`, the outcome in test [1], in test [2], in [3], in test [4], in [5] and in [6] was inactive. The result in [7], in test [9] and in test [10] was inactive.
As for `COc1ccccc1OC`, the molecule was classed as inactive in test [1], in test [2], in test [3], in test [4], in test [6] and in test [7]. For the same molecule, the result in [8], in [9] and in test [10] was inactive.

Values taken from PubChem BioAssay (EPA / NIEHS).
